Where “and” joins values, the source holds several entries; their conditions need not be identical. Equal values may be shown once. The source holds several records for some structures; these can differ, active in one and inactive in another. Calls of active or inactive are those of the source. Rule for the calls: active = hit-call score of the fitted dose curve at least 0.9, where 1 is the maximum; inactive = score below 0.9.
read-out: Plasminogen activator inhibitor-1 (PAI1), SERPINE1 (gene 5054); experiment: BSK_BE3C_PAI1: BioMAP Diversity Plus: BE3C Assay for Plasminogen activator inhibitor-1 (PAI1) Biomarker Activity (AID 2283037); conditions: primary human bronchial epithelial cells; actives raise or lower the signal
Summary of the method: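 Human primary bronchial epithelial cells were exposed to chemical for 24 h, then PAI-1 was quantified by ELISA. Activity was fitted bidirectionally relative to the DMSO negative control baseline.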

| Compound | AC50 | outcome |
| --- | --- | --- |
| CCCCCCCCCCCCN1CCCC1=O | 31.8 µM (active) |  |
| CCCOC(=O)c1ccc(O)cc1 |  | inactive |
| CC(=O)NC1(c2cccc(F)c2)CCN(CC[C@@]2(c3ccc(Cl)c(Cl)c3)CN(c3ccccc3)C(=O)CO2)CC1 | 16.6 µM (active) |  |
| CCc1nn(C2CCCCC2)c2cc(C3(C#N)CCC(C(=O)O)CC3)ccc12 (configuration not stated) | 4.33 µM (active) |  |
| ClC1=C(Cl)C(Cl)(Cl)C(Cl)=C1Cl | 5.25 µM (active) |  |
| C[C@@H]1C[C@H]2[C@@H]3CCC4=CC(=O)C=C[C@]4(C)[C@@]3(F)[C@@H](O)C[C@]2(C)[C@@]1(O)C(=O)COP(=O)(O)O | 0.763 µM (active) | inactive |
| CCCCCCCCC(=O)O |  | inactive |
| NC(=O)N1C(=O)C(C(=O)c2cc(Cl)cs2)c2cc(F)c(Cl)cc21 (configuration not stated) | 3.15 µM (active) |  |
| CC(C)(C)CC(C)(C)c1ccc(O)c(-n2nc3ccccc3n2)c1 |  | inactive |
| c1ccc2c(c1)ccc1ccccc12 |  | inactive |
| CN1CCC[C@H]1c1cccnc1 |  | inactive |
| CCOC(=O)CC(O)(CC(=O)OCC)C(=O)OCC |  | inactive |
| O=c1c(-c2ccc(O)cc2)coc2cc(O)ccc12 |  | inactive |
| CCCCCCCCCCCCCC[N+](C)(C)C | 2.63 µM (active) |  |
| CCCCCCCCOC(=O)CCCCCCCCC(=O)OCCCCCCCC |  | inactive |
| OC1CCCCC1 |  | inactive |

| Compound | AC50 | outcome |
| --- | --- | --- |
| CCc1ccc(CCOc2ccc(CC3SC(=O)NC3=O)cc2)nc1 (configuration not stated) |  | inactive |
| COCC(C)OCC(C)O (configuration not stated) |  | inactive |
| N#C[C@@H]1CC(F)(F)CN1C(=O)CNC1CC2CCC(C1)N2c1ncccn1 (some centres not stated) |  | inactive |
| CCCCCCCCCCCCCCCS(=O)(=O)Oc1ccccc1 |  | inactive |
| CCN(CC)CCNc1ccc(CNC=O)c2sc3ccc(OC)cc3c(=O)c12 | 1.61 µM (active) |  |
| CCCOc1sc(C(=O)N2CCC(c3cc(CN)ccc3F)CC2)c(C)c1Br | 9.91 µM (active) |  |
| OCCC(F)(F)C(F)(F)C(F)(F)C(F)(F)C(F)(F)C(F)(F)C(F)(F)C(F)(F)F | 16.7 µM (active) and 24.8 µM (active) | inactive |
| c1ccc2cc3c(ccc4ccccc43)cc2c1 | 3.97 µM (active) |  |
| CC(O)CO (configuration not stated) |  | inactive |
| C=C(C)C(=O)OCCC(F)(F)C(F)(F)C(F)(F)C(F)(F)C(F)(F)C(F)(F)F |  | inactive |
| NC(=O)N(O)[C@@H]1C=C[C@H](Oc2cccc(Oc3ccc(F)cc3)c2)C1 |  | inactive |
| CC[C@H](C)[C@@H](C(=O)O)n1sc2ccccc2c1=O |  | inactive |
| Cc1oc(-c2ccccc2)nc1CCOc1ccc(C[C@H](Nc2ccccc2C(=O)c2ccccc2)C(=O)O)cc1 | 5.29 µM (active) |  |
| CC#C[C@]1(O)CC[C@H]2[C@@H]3CCC4=CC(=O)CCC4=C3[C@@H](c3ccc(N(C)C)cc3)C[C@@]21C | 12.9 µM (active) |  |
| COCC(C)O (configuration not stated) |  | inactive |
| COC(=O)CCCCC(=O)OC |  | inactive |

read-out: urokinase plasminogen activator (uPA), PLAU (gene 5328); experiment: BSK_BE3C_uPA: BioMAP Diversity Plus: BE3C Assay for urokinase plasminogen activator (uPA) Biomarker Activity (AID 2283038); conditions: primary human bronchial epithelial cells; actives raise or lower the signal;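 for outcome: uPA protein level quantified by ELISA in cell cultures; uPA read one day after compound addition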
Summary of the method: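 ELISA for uPA on human primary bronchial epithelial cultures 24 h post-treatment, gain or loss against DMSO. Parallel SRB staining (0.1% after 10% TCA fixation, 560 nm) assessed overt cytotoxicity.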

| Compound | AC50 | outcome |
| --- | --- | --- |
| CCCCCCCCCCCCN1CCCC1=O | 35.1 µM (active) |  |
| CCCOC(=O)c1ccc(O)cc1 |  | inactive |
| CC(=O)NC1(c2cccc(F)c2)CCN(CC[C@@]2(c3ccc(Cl)c(Cl)c3)CN(c3ccccc3)C(=O)CO2)CC1 | 16.6 µM (active) |  |
| CCc1nn(C2CCCCC2)c2cc(C3(C#N)CCC(C(=O)O)CC3)ccc12 (configuration not stated) | 3.48 µM (active) |  |
| ClC1=C(Cl)C(Cl)(Cl)C(Cl)=C1Cl | 7.28 µM (active) |  |
| C[C@@H]1C[C@H]2[C@@H]3CCC4=CC(=O)C=C[C@]4(C)[C@@]3(F)[C@@H](O)C[C@]2(C)[C@@]1(O)C(=O)COP(=O)(O)O |  | inactive |
| CCCCCCCCC(=O)O |  | inactive |
| NC(=O)N1C(=O)C(C(=O)c2cc(Cl)cs2)c2cc(F)c(Cl)cc21 (configuration not stated) | 6.91 µM (active) |  |
| CC(C)(C)CC(C)(C)c1ccc(O)c(-n2nc3ccccc3n2)c1 |  | inactive |
| c1ccc2c(c1)ccc1ccccc12 |  | inactive |
| CN1CCC[C@H]1c1cccnc1 |  | inactive |
| CCOC(=O)CC(O)(CC(=O)OCC)C(=O)OCC |  | inactive |
| O=c1c(-c2ccc(O)cc2)coc2cc(O)ccc12 |  | inactive |
| CCCCCCCCCCCCCC[N+](C)(C)C | 4.85 µM (active) |  |
| CCCCCCCCOC(=O)CCCCCCCCC(=O)OCCCCCCCC |  | inactive |
| OC1CCCCC1 |  | inactive |

| Compound | AC50 | outcome |
| --- | --- | --- |
| CCc1ccc(CCOc2ccc(CC3SC(=O)NC3=O)cc2)nc1 (configuration not stated) |  | inactive |
| COCC(C)OCC(C)O (configuration not stated) |  | inactive |
| N#C[C@@H]1CC(F)(F)CN1C(=O)CNC1CC2CCC(C1)N2c1ncccn1 (some centres not stated) |  | inactive |
| CCCCCCCCCCCCCCCS(=O)(=O)Oc1ccccc1 |  | inactive |
| CCN(CC)CCNc1ccc(CNC=O)c2sc3ccc(OC)cc3c(=O)c12 | 20 µM (active) |  |
| CCCOc1sc(C(=O)N2CCC(c3cc(CN)ccc3F)CC2)c(C)c1Br | 5.88 µM (active) |  |
| OCCC(F)(F)C(F)(F)C(F)(F)C(F)(F)C(F)(F)C(F)(F)C(F)(F)C(F)(F)F | 27.9 µM (active) and 27.7 µM (active) | inactive |
| c1ccc2cc3c(ccc4ccccc43)cc2c1 |  | inactive |
| CC(O)CO (configuration not stated) |  | inactive |
| C=C(C)C(=O)OCCC(F)(F)C(F)(F)C(F)(F)C(F)(F)C(F)(F)C(F)(F)F |  | inactive |
| NC(=O)N(O)[C@@H]1C=C[C@H](Oc2cccc(Oc3ccc(F)cc3)c2)C1 |  | inactive |
| CC[C@H](C)[C@@H](C(=O)O)n1sc2ccccc2c1=O |  | inactive |
| Cc1oc(-c2ccccc2)nc1CCOc1ccc(C[C@H](Nc2ccccc2C(=O)c2ccccc2)C(=O)O)cc1 | 1.8 µM (active) |  |
| CC#C[C@]1(O)CC[C@H]2[C@@H]3CCC4=CC(=O)CCC4=C3[C@@H](c3ccc(N(C)C)cc3)C[C@@]21C | 34.7 µM (active) |  |
| COCC(C)O (configuration not stated) |  | inactive |
| COC(=O)CCCCC(=O)OC |  | inactive |

From PubChem BioAssay (EPA / NIEHS)
